This is a sample that favours compounds with a hit; in the whole collection about 1.6% have one here.
SIRT5 block: inhibitors of human sirtuin-5 desuccinylase | hit rate 1.1% among 330,000 | Q9NXA8 | inhibition, % at 15 µM | Purified SirT5, succinyl-peptide AMC, trypsin-coupled fluorescence; in the data active means inhibition above about 15%
Target sequence (Q9NXA8 whole entry, looked up): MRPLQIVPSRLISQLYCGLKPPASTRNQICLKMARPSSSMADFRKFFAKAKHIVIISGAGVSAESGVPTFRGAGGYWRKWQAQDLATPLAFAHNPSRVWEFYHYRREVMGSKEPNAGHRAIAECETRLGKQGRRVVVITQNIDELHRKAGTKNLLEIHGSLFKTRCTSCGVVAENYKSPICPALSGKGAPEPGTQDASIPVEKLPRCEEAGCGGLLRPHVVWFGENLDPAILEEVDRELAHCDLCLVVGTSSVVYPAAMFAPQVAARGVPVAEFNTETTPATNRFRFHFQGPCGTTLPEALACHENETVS
CASP6 VEID inh: blocks human caspase-6 cleavage activity; P55212; purified caspase-6, Z-VEID-R110 cleavage fluorescence; inhibition, % at 12.5 µM; hit rate 0.53% among 350,000;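 active means mean inhibition across replicates at least about 35%, with every replicate also reaching that limit, limit read from the data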;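 further: 0% = median of neutral control wells and 100% = no fluorescence left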
NSD2 HMT inh: inhibitors of human histone methyltransferase NSD2 | hit rate 0.54% among 310,000 | NSD2 peptide methylation, AlphaScreen, 120 min | inhibition, % at 12.5 µM; in the data active means inhibition above about 50%
SUMO HTRF inh: blocks human SUMOylation mediated by UBC9; HTRF SUMOylation assay, SAE1/SAE2 + UBC9, in vitro; hit rate 0.36% among 290,000; inhibition, % at 35 µM; P63279; in the data active means inhibition above about 50%, passing the limit was not always enough
Target sequence (P63279 whole entry, looked up): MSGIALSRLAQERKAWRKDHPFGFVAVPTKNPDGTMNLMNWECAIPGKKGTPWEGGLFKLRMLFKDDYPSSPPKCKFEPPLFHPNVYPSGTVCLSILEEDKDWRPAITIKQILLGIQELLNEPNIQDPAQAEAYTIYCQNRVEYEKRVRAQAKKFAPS
* hit, by the source's call; x = no result given.

SMILES	SIRT5 block	CASP6 VEID inh	NSD2 HMT inh	SUMO HTRF inh
C=CC1=C(C(=O)O)N2C(=O)C(NC(=O)Cc3ccccc3)C2SC1 (configuration not stated)	x	96*	2	10
COc1ccccc1C#Cc1ccc([C@H]2[C@H](CO)N3CCCCN(C(=O)C4CCCC4)C[C@@H]23)cc1	17*	-1	x	x
Cc1ccc(S(=O)(=O)N(C)C[C@@H]2Oc3cc(C#Cc4ccncc4)ccc3S(=O)(=O)N([C@@H](C)CO)C[C@H]2C)cc1	15*	2	x	x
CCCNC(=O)N1CC2(CCN(C(=O)Cc3cccnc3)CC2)c2c([nH]c3cc(OC)ccc23)[C@H]1CO	-2	0	x	x
Cc1ccc(OCC(=O)c2c(N)n(C)c(=O)n(C)c2=O)c([N+](=O)[O-])n1	-26	35*	16	x
COc1ccc(S(=O)(=O)Nc2ccc3c(c2)CC(=O)N([C@@H](C)CO)C[C@H](C)[C@H](CN(C)Cc2ccc(Oc4ccccc4)cc2)O3)cc1	17*	x	x	x
COc1cc(/C=C2/C(=O)c3cccc([N+](=O)[O-])c3C2=O)c(Br)cc1O	x	x	55*	16
C[C@H](CO)N1C[C@H](C)[C@H](CN(C)Cc2cccc(C(F)(F)F)c2)Oc2ncc(C#Cc3ccc(F)cc3)cc2C1=O	2	2	x	x
Cc1c(N=NC2=C(O)CCCC2=O)c(=O)n(-c2ccccc2)n1C	26*	17	0	9
C[C@@H]1CN([C@H](C)CO)C(=O)c2cc(NS(=O)(=O)c3ccc(Cl)cc3)ccc2O[C@@H](C)CCCCO[C@@H]1CN(C)Cc1ccc(C(F)(F)F)cc1	17*	0	x	x
COCC(=O)N[C@H]1CC[C@H](CC(=O)N2CCCCC2)O[C@@H]1CO	1	-4	x	x
C[C@H](CO)N1C[C@H](C)[C@@H](CN(C)S(=O)(=O)CC(F)(F)F)OCc2ccccc2-c2ccccc2C1=O	x	0	x	x
CCn1c(Cc2ccccc2)n[nH]c1=S	31*	1	10	26
COc1cccc(/C=N/Nc2nc(C)cc(=O)[nH]2)c1OC	-1	42*	-3	11
CCN1CCN(C2=C(NS(=O)(=O)c3ccccc3)C(=O)c3ccccc3C2=O)CC1	-4	48*	57*	14
C[C@H]1CN([C@@H](C)CO)C(=O)c2ccccc2-c2ccccc2CO[C@H]1CN(C)Cc1ccccc1C(F)(F)F	17*	-2	x	x
C[C@@H]1CN([C@H](C)CO)C(=O)c2cc(NC(=O)CCCCCC(=O)Nc3ccccc3N)ccc2O[C@H]1CN(C)C(=O)Nc1ccc2c(c1)OCO2	2	-2	x	x
CC(C)[C@@H](C)NC(=O)N(C)C[C@H]1OCc2ccccc2-c2c(n(C)c3ccccc23)C(=O)N([C@@H](C)CO)C[C@@H]1C	-5	2	x	x
Cc1ccc(NC(=O)Nn2cnnc2)cc1Cl	-1	-1	-3	44
CO[C@@H]1CC[C@@H]2CCN(C)C(=O)[C@H](C)[C@H](OC)CN(C)C(=O)c3cc(C#N)ccc3OC[C@@H]1O2	0	-154	x	x
N#Cc1c(N)sc(=S)c2c1CCN(Cc1ccccc1)C2	x	x	x	67*
CN(C)C(=O)c1cc(C(=O)c2ccc(C(F)(F)F)cc2F)c[nH]1	34*	-4	x	3
Cc1ccc(Cc2c(-c3cccc(Br)c3)nc3c(Cl)cc(C(F)(F)F)cn23)cc1	25*	0	x	x
COc1ccccc1NC1=C(NC(C)=O)C(=O)c2ccccc2C1=O	-2	11	31	-1
CN(C)CCCN(C(=O)c1ccc([N+](=O)[O-])s1)c1nc2cc3c(cc2s1)OCCO3	-1	84*	12	0
SMILES	SIRT5 block	CASP6 VEID inh	NSD2 HMT inh	SUMO HTRF inh
O=C(C[C@@H]1CC[C@H](NC(=O)CC2CC2)[C@@H](CO)O1)NCc1ccccc1	-2	0	x	x
CO[C@H]1CN(C)C(=O)c2ccc(NS(C)(=O)=O)cc2OC[C@@H](C)N(C(=O)CC2CC2)C[C@@H]1C	-11	x	x	x
C[C@H](CO)N1C[C@H](C)[C@@H](CN(C)Cc2ccc(-c3ccccc3)cc2)OCc2ccccc2-c2c(n(C)c3ccccc23)C1=O	4	0	x	x
Cc1cc(-c2csc(NCc3ccccc3)n2)c(C)n1C	x	x	x	27
COc1ccc(CN2C[C@H](C)[C@@H](OC)CN(C)C(=O)c3ccc(NC(=O)c4nc5ccccc5s4)cc3OC[C@H]2C)cc1	6	-2	x	x
CC(C)C#Cc1ccc2c(c1)O[C@H](CN(C)Cc1ccccc1)[C@@H](C)CN([C@H](C)CO)S2(=O)=O	1	0	x	x
CCOC(=O)c1sc(NC(=O)C2C3C=CC(C3)C2C(=O)O)nc1C (configuration not stated)	1	55*	1	25
C=CCNC(=O)[C@H]1[C@@H]2C(=O)O[C@@H](c3ccccc3)[C@@H](c3ccccc3)N2[C@@H](c2ccccc2OCCO)[C@]12C(=O)Nc1ccc(C#CC3(O)CCCCCC3)cc12	17*	1	x	x
O=C(O)/C=C\C(=O)Nc1ccc(Oc2ccccc2)cc1	x	x	x	8
Cc1noc(C)c1NC(=O)N[C@H]1C=C[C@H](CC(=O)Nc2ccc(-c3ccccc3)cc2)O[C@@H]1CO	x	0	x	x
OC[C@@H]1Nc2ccc(C#Cc3cccc(F)c3)cc2[C@@H]2NCC[C@H]12	-6	1	x	x
C[C@@H]1CN([C@H](C)CO)S(=O)(=O)c2ccc(C#CC(C)(C)O)cc2O[C@H]1CN(C)C	-3	1	x	x
Cn1c(=O)c2cc(NC(=S)NC3CCCCC3)ccc2n1Cc1ccc(F)cc1	-3	-2	2	x
COC(=O)c1ccc2nc(-c3ccc(OC)c(OC)c3)c(Cc3ccccc3C(F)(F)F)n2c1	22*	5	x	x
CCOC(=O)CSc1nc2c(sc(=S)n2-c2ccc(OCC)cc2)c(=O)[nH]1	-1	-1	-4	0
COc1ccccc1S(=O)(=O)N[C@@H]1CC[C@H](CCn2cc(C3CCCCC3)nn2)O[C@@H]1CO	-2	3	x	x
C[C@H]1CN([C@@H](C)CO)C(=O)c2cc(C#CCN(C)C)cnc2O[C@@H]1CN(C)Cc1cccc(F)c1	3	-1	x	x
COc1ccc(NC(=O)c2ccccc2F)cc1Cl	x	x	1	-10
O=C1Nc2ccccc2N(C(=O)c2ccc3ccccc3c2)C1c1nc2ccccc2[nH]1 (configuration not stated)	16*	-2	x	x
CCOc1cc(C(=O)OCc2ccc([N+](=O)[O-])cc2)ccc1OCC(=O)N1CCOCC1	-1	0	1	x
Cc1ccc(S(=O)(=O)/N=C2\C(=O)c3ccccc3C([O-])=C2n2cc[n+](CCC(C)C)c2)cc1	x	x	x	-1
COc1ccc2c3c([nH]c2c1)[C@@H](CO)N(C(=O)Nc1ccc(F)cc1)CC31CCN(CC2CC2)CC1	4	3	x	x
O=C(C[C@@H]1CC[C@H](NC(=O)CN2CCOCC2)[C@H](CO)O1)NC1CCCCC1	-2	1	x	x
COC(=O)C1=NNC(C(=O)c2ccco2)C1c1ccccc1 (configuration not stated)	22*	-4	0	1
CCCC(=O)Nc1ccc2oc(-c3cncc(Br)c3)nc2c1	2	3	-4	52*
CN(C)c1ccc2c(c1)[C@H]1C[C@H](CC(=O)NCc3ccc(Oc4ccccc4)cc3)O[C@H](CO)[C@H]1O2	21*	-3	x	x
O=C(Nc1ccccc1)Nc1ncc([N+](=O)[O-])s1	8	7	14	3
C[C@@H]1CN([C@H](C)CO)C(=O)Cc2cc(NC(=O)C3CCCCC3)ccc2O[C@@H]1CN(C)C(=O)Nc1ccc(F)cc1	-2	-2	x	x
O=C(Nc1cccc(F)c1)N1CC(=O)N2[C@@H](CO)[C@@H](c3ccc(C#CCC4CCCC4)cc3)[C@@H]2C1	4	2	x	x
